The list is not random: actives were taken first. Their share in the collection is about 3.8%.
Wnt bcat act = Wnt/beta-catenin pathway activators, primary screen, cell-based, plate reader, single point; activation, % at 9.35 µM; actives 1.2% (n = 300,000); Wnt/beta-catenin reporter cell assay, activator; AID 743398, 2014; in the data active = activation above about 30%, passing the limit was not always enough; inconclusive = no clear call, values can overlap the other calls;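 also: 0% = neutral control wells and 100% = positive control wells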
esBAF inh = Bmi1 luciferase reporter increase in mESCs, primary screen, esBAF inhibitor project, mouse ES cells, Bmi1 luciferase knock-in, single point. reporter increase, % at 12.5 µM. actives 2% (n = 350,000). 24 h; 100% = twice the neutral-well signal; in the data active = activation above about 40%; inconclusive = no clear call, values can overlap the other calls;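 also: 0% = median of the plate's neutral control wells and 100% = double that signal; a rise in the Bmi1 reporter signal indicates esBAF inhibition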
HSF1 inh = HSF1 inhibitors in luciferase reporter cells, primary screen, cell-based, NIH3T3, luminescence; activity change, negative = inhibition, % at 7.5 µM (by protocol); NIH3T3-HGL HSE-luciferase, MG132-induced, luminescence 8 h; stronger effect = lower value; actives 0.77% (n = 300,000);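 active = more than half of replicate wells show activity change below -50%, luminescence cut by over half; inconclusive = some wells, but at most half, below -50%; inactive = no replicate well below -50%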;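 also: luciferase reports HSF-1 transcriptional activity via heat shock element; 0% = median of DMSO wells and -100% = zero luminescence signal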
HSF1 activator = HSF-1 activators, primary screen, NIH3T3-HGL cells, MG132 stress, luminescence, single point | actives 1.7% (n = 300,000) | AID 504408, 2011 | activation, % at 9 µM | NIH3T3-HGL HSF-1 luciferase reporter, 8 h; 100% = twice DMSO control signal;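 active = mean replicate activation of at least 50% with a set share of replicates each reaching 50%; inconclusive = only one of those two conditions met; inactive = mean below 50% and too few replicates reaching it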;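 also: 0% = median of the neutral control wells and 100% = twice that signal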
MITF TRPM1 HTS = activators of MITF-driven TRPM1 promoter reporter, primary screen, cell-based, SK-MEL-5, luciferase, single point; AID 588334, 2011; activation, % at 12.5 µM; actives 0.75% (n = 300,000); SK-MEL-5 TRPM1-promoter luciferase, 24 h; % of positive control, neutral wells = 0;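 active = mean activation of at least 80% with every replicate also reaching 80%; inconclusive = mean reaches 80% but some replicate falls short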;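 also: 0% = neutral control wells and 100% = parthenolide positive control wells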
* hit, by the source's call; ? = inconclusive; . = not tested or not shown.

SMILES	Wnt bcat act	esBAF inh	HSF1 inh	HSF1 activator	MITF TRPM1 HTS
C[C@@H]1CCCCO[C@@H](CN(C)Cc2ccc3c(c2)OCO3)[C@H](C)CN([C@@H](C)CO)C(=O)c2cc(NC(=O)Nc3cccc4ccccc34)ccc2O1	.	-4	.	.	.
O=C1c2cccc3cccc(c23)C(=O)N1CC1CCCO1 (stereo not given)	2	4	1	0	-5
Cc1nc(N)sc1C(=O)N/N=C/c1ccccc1[N+](=O)[O-]	9	.	31	34	.
O=c1cc(-c2ccccc2)nc2cc(-c3ccc(F)cc3)[nH]n12	15	.	-7	2	.
c1ccc(-c2cc3nc(NCc4cccs4)ccn3n2)cc1	5	67*	.	.	.
CCSc1nnc2c(n1)[nH]c1c(C)cccc12	.	89*	17	20	31
C[C@@H]1CN([C@@H](C)CO)C(=O)c2cc(NC(=O)Nc3ccc(C(F)(F)F)cc3)ccc2O[C@H]1CN(C)C(=O)Nc1cccc2ccccc12	.	2	.	.	.
COc1cc(Cl)ccc1OCc1cc(C(=O)N2CCCCCCC2)no1	4	13	13	6	3
Nc1ccc(C#Cc2ccc3sc4ccccc4c(=O)c3c2)cc1	18	43*	9	9	66
CNC(=O)NC(=O)C(C)OC(=O)c1c2c(nc3ccccc13)/C(=C/c1cccs1)CC2 (stereo not given)	5	.	21	60*	14
c1ccc(C(Cc2nc(-c3cccnc3)no2)c2ccccc2)cc1	.	.	2	-5	-2
COc1ccc(CCNC2CC(=O)N(CCc3ccccc3)C2=O)cc1OC (stereo not given)	42*	6	1	20	4
Cc1cccnc1NC(=S)NC(=O)/C=C/c1ccco1	24	38	34	?	5
O=C(c1cc2c(s1)-c1ccccc1OC2)N1CCc2ccccc2C1	0	7	21	25	12
Cc1ccc(S(=O)(=O)Nc2ccc3c(c2)C(=O)N([C@H](C)CO)C[C@@H](C)[C@H](CN(C)CC2CCCCC2)OCCCC[C@@H](C)O3)cc1	.	1	.	.	.
CCCOc1cccc(-c2cc(C(=O)N/N=C/c3ccccn3)c3ccccc3n2)c1	11	21	109	143*	-89
O=C(Cc1ccccc1)Nc1nnc(-c2cccs2)s1	27	52*	14	23	77
Oc1ccccc1/C=N/Nc1nn[nH]n1	0	-1	-75*	-79	20
O=C(CSc1nc2cc(Cl)ccc2s1)Nc1cccc(S(=O)(=O)N2CCOCC2)c1	.	.	-54*	-63	-5
C[C@H]1CN([C@@H](C)CO)S(=O)(=O)c2ccc(C3=CCCC3)cc2O[C@H]1CN(C)C(=O)CC1CC1	.	11	.	.	.
OCCNC1=NCCN1	-1	-10	3	-3	.
CC(C)CCNc1nc2c(cc1C#N)COC(C)(C)C2	.	5	1	-14	4
Cc1ccc(-n2ncc(Cl)c2C(=O)NC2CC2)cc1	0	23	15	54*	15
Cc1cccc(-c2noc(CSc3ccccc3)n2)c1	-1	46*	14	45	87*
C[C@H](CO)N1C[C@H](C)[C@H](CN(C)S(=O)(=O)c2cn(C)cn2)OCCCC[C@H](C)Oc2ccc(NC(=O)CCCN(C)C)cc2C1=O	.	0	.	.	.
SMILES	Wnt bcat act	esBAF inh	HSF1 inh	HSF1 activator	MITF TRPM1 HTS
Fc1ccc(-c2nnc(-c3ccc(Cl)cc3Cl)o2)cc1	20	31	25	43	.
C[C@@H]1CCCCO[C@@H](CN(C)Cc2ccc(C(=O)O)cc2)[C@@H](C)CN([C@@H](C)CO)C(=O)c2cc(NC(=O)Cc3ccccc3)ccc2O1	.	-2	.	.	.
C[C@@H]1CN([C@@H](C)CO)C(=O)c2cc(-c3ccccc3)cnc2O[C@@H]1CN(C)Cc1ccccc1	.	0	.	.	.
C[C@H]1CN([C@@H](C)CO)C(=O)c2cccc(NC(=O)C3CCOCC3)c2O[C@H]1CN(C)C	.	-3	.	.	.
O=C(Nc1cnc2ccccc2c1)c1ccncc1	20	-2	12	22	20
C(#CC1CCCCC1)c1ccc2c(c1)COc1c3ccccc3nn1-2	35*	?	-5	-11	.
COCc1[nH]nc2c1C1(CCSCC1)C(C#N)=C(N)O2	-14	8	-85*	-88	-7
Oc1ccc(/C=N/Nc2cccc(Cl)n2)c(O)c1	18	34	32	36	109*
COc1cccc(S(=O)(=O)Nc2ccc3c(c2)[C@@H]2C[C@H](CC(=O)NCCc4ccccc4)O[C@@H](CO)[C@@H]2O3)c1	.	4	.	.	.
c1ccc(-n2nnnc2Oc2ccc(-c3nnco3)cc2)cc1	2	4	-70*	-75	.
CN1C(=O)S/C(=C/c2ccc(OCc3cccc(C(=O)O)c3)cc2)C1=O	45*	-25	2	-18	-18
COc1ccc(/C(C)=N/NC(=O)CNC(=O)COc2ccccc2)c(OC)c1	-2	-3	-7	-10	2
Cc1ccc(NC(=O)c2cc3ccccc3oc2=N)cc1	12	-81	-21	-33	-21
O=C(C[C@H]1CC[C@@H]2[C@H](COC[C@@H](O)CN2Cc2cccc(-c3ccncc3)c2)O1)N1CCCCC1	.	9	.	.	.
COc1ccc(-c2coc3cc(O)cc(O)c3c2=O)cc1	55*	46*	28	38	97*
O=C1C=C(Nc2ccccc2)C(=O)c2ccccc21	2	5	61	96*	-48
COc1ccc(-c2nc3ccc([N+](=O)[O-])cc3[nH]2)cc1	50*	.	7	54*	47
C[C@H](CO)N1C[C@H](C)[C@H](CN(C)C(=O)c2ccc3c(c2)OCO3)Oc2ncc(/C=C/c3ccccc3)cc2C1=O	.	2	.	.	.
O=C(c1ccccc1)c1ccc(-c2ccc(O)cc2)cc1	35*	76*	18	42	24
Cc1nnc(SCc2cccc(CSc3nnc(C)s3)c2)s1	-2	?	19	0	50
Cc1noc(C)c1NC(=O)Nc1ccc2c(c1)CC(=O)N([C@H](C)CO)C[C@@H](C)[C@H](CN(C)Cc1ccncc1)O2	.	-1	.	.	.
O=c1c2c(nc3cc(-c4ccc(F)cc4)[nH]n13)CCC2	27	.	-4	-5	87*
CC(C)(C)c1ccc(/C=N/Nc2cccc(C(=O)O)c2)cc1	-1	.	-57*	-64	-59
CCNC(=O)C[C@@H]1CC[C@@H]2[C@@H](COc3ccc(NC(=O)c4ccc(F)cc4)cc3C(=O)N2C)O1	.	-1	.	.	.
CCc1ccc(C(=O)CCC(=O)Nc2ccc(OC)c(S(=O)(=O)N3CCCCC3)c2)cc1	56*	8	.	.	-6
